Assay results published in PubChem BioAssay (EPA / NIEHS).
Records with an inconclusive call do not appear. The source made the active and inactive calls. How the source made its calls, unless noted: active means hit-call score of the fitted dose curve at least 0.9, where 1 is the maximum; inactive means score below 0.9.

Legend:
[1] = biological target: Glucocorticoid receptor (Homo sapiens) (UniProt P04150); assay: ATG_GR_TRANS: Attagene TRANS-FACTORIAL HepG2 Assay for human Glucocorticoid Receptor (GR) (AID 2282978; active means hit-call score of the fitted dose curve at least 0.9, where 1 is the maximum;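 further: activators score as hits since higher reporter transcript over DMSO is fitted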); details: HepG2 Attagene TRANS GR reporter, mRNA transcription
Chain of Glucocorticoid receptor (Homo sapiens) (P04150 whole entry, looked up, the tested form may be a part): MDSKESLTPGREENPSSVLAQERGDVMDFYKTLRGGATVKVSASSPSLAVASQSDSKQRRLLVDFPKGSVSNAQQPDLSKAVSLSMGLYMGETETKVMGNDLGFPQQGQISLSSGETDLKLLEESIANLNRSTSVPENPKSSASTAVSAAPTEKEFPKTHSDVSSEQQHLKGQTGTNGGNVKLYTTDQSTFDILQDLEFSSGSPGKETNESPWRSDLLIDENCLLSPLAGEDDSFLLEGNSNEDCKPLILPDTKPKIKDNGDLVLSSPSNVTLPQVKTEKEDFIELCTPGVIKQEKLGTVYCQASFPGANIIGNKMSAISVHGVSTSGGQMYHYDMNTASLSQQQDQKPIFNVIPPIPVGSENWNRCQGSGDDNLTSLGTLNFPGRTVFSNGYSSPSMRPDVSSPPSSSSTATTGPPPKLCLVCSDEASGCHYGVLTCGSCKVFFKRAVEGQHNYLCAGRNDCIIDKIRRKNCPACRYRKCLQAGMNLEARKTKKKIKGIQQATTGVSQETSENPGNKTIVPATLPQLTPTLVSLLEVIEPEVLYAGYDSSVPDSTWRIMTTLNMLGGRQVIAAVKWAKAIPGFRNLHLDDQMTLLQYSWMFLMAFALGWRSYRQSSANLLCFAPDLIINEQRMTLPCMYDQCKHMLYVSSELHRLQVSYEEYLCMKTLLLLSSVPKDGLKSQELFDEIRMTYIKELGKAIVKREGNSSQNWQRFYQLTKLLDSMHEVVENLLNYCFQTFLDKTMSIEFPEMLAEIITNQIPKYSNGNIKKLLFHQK
Summary of the method: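 Exogenous NR-GAL4 fusion activity was assessed through induced GAL4-UAS reporter transcripts in transfected human HepG2 cells, quantified after 24 h by RT-PCR and fluorescent capillary electrophoresis with DMSO as baseline.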

[2] = biological target: Oxysterols receptor LXR-beta (Homo sapiens) (UniProt P55055); assay: ATG_LXRb_TRANS: Attagene TRANS-FACTORIAL HepG2 Assay for human Liver X Receptor beta (LXRb) (AID 2282981; active means hit-call score of the fitted dose curve at least 0.9, where 1 is the maximum); details: HepG2 Attagene TRANS GAL4-LXRb reporter, mRNA
Chain of Oxysterols receptor LXR-beta (Homo sapiens) (P55055 whole entry, looked up, the tested form may be a part): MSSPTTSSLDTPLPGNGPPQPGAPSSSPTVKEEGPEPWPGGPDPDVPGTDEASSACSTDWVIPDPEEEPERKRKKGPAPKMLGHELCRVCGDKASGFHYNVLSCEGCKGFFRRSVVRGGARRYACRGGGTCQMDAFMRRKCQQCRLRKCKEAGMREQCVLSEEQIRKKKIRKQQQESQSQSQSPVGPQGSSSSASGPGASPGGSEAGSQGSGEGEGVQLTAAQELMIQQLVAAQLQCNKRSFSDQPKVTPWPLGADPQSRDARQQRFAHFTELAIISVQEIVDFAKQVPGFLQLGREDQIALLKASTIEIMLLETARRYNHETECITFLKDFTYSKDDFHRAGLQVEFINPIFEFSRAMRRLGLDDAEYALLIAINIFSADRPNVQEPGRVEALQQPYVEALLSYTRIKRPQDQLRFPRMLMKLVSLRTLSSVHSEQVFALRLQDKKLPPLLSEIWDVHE
Summary of the method: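 HepG2 cells transiently transfected with GAL4-UAS reporter units for chimeric NR-Gal4 proteins, dosed for 24 h. Reporter transcripts measured by RT-PCR and capillary electrophoresis; gain-of-signal fitting relative to DMSO.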

[3] = biological target: Hepatocyte nuclear factor 4-alpha (Homo sapiens) (UniProt P41235); assay: ATG_HNF4a_TRANS: Attagene TRANS-FACTORIAL HepG2 Assay for human Hepatocyte Nuclear Factor 4 alpha (HNF4a) (AID 2282982; active means hit-call score of the fitted dose curve at least 0.9, where 1 is the maximum); details: HepG2 HNF4a transactivation reporter, mRNA readout
Chain of Hepatocyte nuclear factor 4-alpha (Homo sapiens) (P41235 whole entry, looked up, the tested form may be a part): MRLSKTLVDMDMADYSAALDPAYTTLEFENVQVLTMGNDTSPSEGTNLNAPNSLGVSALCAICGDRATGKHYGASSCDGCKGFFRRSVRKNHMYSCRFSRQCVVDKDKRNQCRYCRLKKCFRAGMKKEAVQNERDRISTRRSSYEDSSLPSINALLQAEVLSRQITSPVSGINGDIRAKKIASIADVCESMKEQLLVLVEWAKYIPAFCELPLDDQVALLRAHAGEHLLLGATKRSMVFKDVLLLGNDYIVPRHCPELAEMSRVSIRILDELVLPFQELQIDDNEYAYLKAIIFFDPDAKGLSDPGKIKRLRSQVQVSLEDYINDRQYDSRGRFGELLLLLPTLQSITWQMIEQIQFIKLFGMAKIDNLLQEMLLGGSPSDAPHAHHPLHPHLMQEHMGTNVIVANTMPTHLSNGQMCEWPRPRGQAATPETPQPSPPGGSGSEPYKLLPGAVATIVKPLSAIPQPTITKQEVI
Summary of the method: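 HepG2 cells transiently transfected with HNF4a-Gal4 chimera and GAL4-UAS reporter units, dosed for 24 h. Reporter mRNA measured by RT-PCR, fluorescent primer extension and capillary electrophoresis; gain-of-signal fitted relative to DMSO.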

[4] = ATG_M_32_TRANS: Attagene TRANS-FACTORIAL HepG2 Assay for M32 Transcription Factor (Internal Marker) (AID 2282984; active means hit-call score of the fitted dose curve at least 0.9, where 1 is the maximum); details: HepG2 Attagene TRANS M32 internal marker reporter
Summary of the method: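 HepG2 cells transiently transfected with GAL4-UAS reporter units, dosed for 24 hours. Reporter mRNA quantified by RT-PCR, 6-FAM labelling, HpaI digestion and capillary electrophoresis; internal-marker signal fitted upward relative to DMSO.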

[5] = biological target: Nuclear respiratory factor 1 (Homo sapiens) (UniProt Q16656); assay: ATG_NRF1_CIS: Attagene CIS-FACTORIAL HepG2 Assay for human Nuclear Respiratory Factor 1 (NRF1) Orphan Gene (AID 2282987); details: HepG2 NRF1 cis-element reporter, Attagene multiplex; actives raise or lower the signal
Chain of Nuclear respiratory factor 1 (Homo sapiens) (Q16656 whole entry, looked up): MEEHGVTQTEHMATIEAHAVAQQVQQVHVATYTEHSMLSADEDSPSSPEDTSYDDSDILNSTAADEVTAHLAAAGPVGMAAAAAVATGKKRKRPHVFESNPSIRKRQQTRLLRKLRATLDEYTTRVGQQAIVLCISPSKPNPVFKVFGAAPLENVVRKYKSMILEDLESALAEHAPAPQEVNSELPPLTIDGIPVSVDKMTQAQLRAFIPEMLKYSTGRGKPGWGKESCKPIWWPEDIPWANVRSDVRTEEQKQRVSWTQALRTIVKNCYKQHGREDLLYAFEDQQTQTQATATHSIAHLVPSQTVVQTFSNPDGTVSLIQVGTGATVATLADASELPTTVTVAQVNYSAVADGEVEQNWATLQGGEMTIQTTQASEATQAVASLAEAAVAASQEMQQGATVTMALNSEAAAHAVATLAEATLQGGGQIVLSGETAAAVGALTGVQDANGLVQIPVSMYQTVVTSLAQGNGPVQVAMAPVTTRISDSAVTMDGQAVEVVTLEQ
Summary of the method: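 Using DMSO as baseline, gain- or loss-of-signal was fitted for reporter mRNA levels in HepG2 cells transiently transfected with cis-regulated reporter units. Samples were taken 24 h after dosing and read by RT-PCR with capillary electrophoresis.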

[6] = ATG_NFI_CIS: Attagene CIS-FACTORIAL HepG2 Assay for human Nuclear Factor I (NFI) (AID 2282989); details: HepG2 cis-regulatory reporter, NFI response element transcription; actives raise or lower the signal
Summary of the method: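 Endogenous TF activity in HepG2 cells transiently transfected with cis-element-driven multiplexed reporter units, read 24 h after dosing. Reporter mRNA quantified by RT-PCR, 6-FAM labelling, HpaI digestion and capillary electrophoresis; bidirectional fit versus DMSO.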

[7] = biological target: Myc proto-oncogene protein (Homo sapiens) (UniProt P01106); assay: ATG_Myc_CIS: Attagene CIS-FACTORIAL HepG2 Assay for human Myelocytomatosis (Myc) Proto-Oncogene Transcription Factor (AID 2282990); details: HepG2, Attagene cis-reporter transcription factor activity; actives raise or lower the signal
Chain of Myc proto-oncogene protein (Homo sapiens) (P01106 whole entry, looked up, the tested form may be a part): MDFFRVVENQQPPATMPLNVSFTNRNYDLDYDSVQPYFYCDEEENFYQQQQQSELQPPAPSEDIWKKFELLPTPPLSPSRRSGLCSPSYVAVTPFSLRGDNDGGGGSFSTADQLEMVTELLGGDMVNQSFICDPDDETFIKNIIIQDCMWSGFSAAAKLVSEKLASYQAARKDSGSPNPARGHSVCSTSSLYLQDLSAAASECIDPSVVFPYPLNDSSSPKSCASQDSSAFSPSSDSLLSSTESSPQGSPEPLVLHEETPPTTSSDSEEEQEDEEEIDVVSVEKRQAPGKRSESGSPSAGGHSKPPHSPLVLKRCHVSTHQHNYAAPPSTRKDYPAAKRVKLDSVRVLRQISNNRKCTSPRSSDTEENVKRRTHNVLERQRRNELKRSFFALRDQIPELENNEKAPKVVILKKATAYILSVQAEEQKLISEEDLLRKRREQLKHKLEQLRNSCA
Summary of the method: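 Fluorescence intensity of reporter-specific cDNA fragments, separated by capillary electrophoresis, gives the signal. Transfected HepG2 cells carrying cis-promoter reporter constructs are incubated with compound for 24 h; DMSO serves as baseline.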

[8] = ATG_NF_kB_CIS: Attagene CIS-FACTORIAL HepG2 Assay for human Nuclear Factor Kappa B (NF-kB) (AID 2282991); details: HepG2 Attagene cis-factorial NF-kB reporter mRNA; actives raise or lower the signal
Summary of the method: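 Endpoint from a 52-component multiplexed HepG2 reporter panel: cis-regulated transcription units transiently transfected, 24 h dosing, reporter mRNA quantified by RT-PCR and capillary electrophoresis, scored as increase or decrease against DMSO.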

[9] = ATG_NRF2_ARE_CIS: Attagene CIS-FACTORIAL HepG2 Assay for human Nuclear Factor Erythroid 2 Related Factor 2 (NFR2) response to Antioxidant Response Elements (ARE) (AID 2282992); details: HepG2 Attagene ARE/NRF2 reporter, transcription factor activity; actives raise or lower the signal;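 on AC50: reporter mRNA level measured by RT-PCR and capillary electrophoresis fluorescence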
Summary of the method: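 Multiplexed reporter mRNA profiling in HepG2 after a 24 h chemical exposure. Curves fitted in both directions relative to DMSO negative control.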

[10] = ATG_Oct_MLP_CIS: Attagene CIS-FACTORIAL HepG2 Assay for human Octamer-Binding Transcription Factor (Oct) (AID 2282993); details: HepG2 Attagene cis-factorial Oct reporter, mRNA; actives raise or lower the signal
Summary of the method: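 HepG2 cells transiently transfected with cis-element-driven reporter transcription units (endogenous TF activity); 24 h compound exposure. Reporter mRNA quantified by RT-PCR, 6-FAM labelling, HpaI digestion and capillary electrophoresis; bidirectional fit versus DMSO baseline.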

[11] = biological target: Cellular tumor antigen p53 (Homo sapiens) (UniProt P04637); assay: ATG_p53_CIS: Attagene CIS-FACTORIAL HepG2 Assay for human p53 Transcription Factor (AID 2282994); details: HepG2 p53 cis-element reporter, Attagene mRNA; actives raise or lower the signal
Chain of Cellular tumor antigen p53 (Homo sapiens) (P04637 whole entry, looked up): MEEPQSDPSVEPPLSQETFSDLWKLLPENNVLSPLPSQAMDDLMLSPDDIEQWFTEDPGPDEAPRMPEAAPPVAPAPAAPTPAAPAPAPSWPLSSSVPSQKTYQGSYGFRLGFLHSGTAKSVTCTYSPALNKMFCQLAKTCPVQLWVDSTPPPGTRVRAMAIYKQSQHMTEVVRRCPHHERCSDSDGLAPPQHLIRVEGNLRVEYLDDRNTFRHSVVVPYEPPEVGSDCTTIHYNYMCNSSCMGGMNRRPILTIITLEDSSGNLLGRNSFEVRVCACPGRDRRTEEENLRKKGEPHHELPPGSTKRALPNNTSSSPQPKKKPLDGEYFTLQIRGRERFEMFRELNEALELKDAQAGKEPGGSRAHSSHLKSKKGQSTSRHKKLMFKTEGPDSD
Summary of the method: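 Multiplexed reporter mRNA assay in human HepG2 liver cells; cis-regulated units report endogenous factor activity. Values come from bidirectional curve fitting against DMSO negative control after 24 h treatment.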

[12] = biological target: Oxysterols receptor LXR-alpha (Homo sapiens) (UniProt Q13133); assay: ATG_LXRa_TRANS: Attagene TRANS-FACTORIAL HepG2 Assay for human Liver X Receptor alpha (LXRa) (AID 2282980; active means hit-call score of the fitted dose curve at least 0.9, where 1 is the maximum); details: HepG2 Attagene TRANS reporter, LXRa transactivation
Chain of Oxysterols receptor LXR-alpha (Homo sapiens) (Q13133 whole entry, looked up, the tested form may be a part): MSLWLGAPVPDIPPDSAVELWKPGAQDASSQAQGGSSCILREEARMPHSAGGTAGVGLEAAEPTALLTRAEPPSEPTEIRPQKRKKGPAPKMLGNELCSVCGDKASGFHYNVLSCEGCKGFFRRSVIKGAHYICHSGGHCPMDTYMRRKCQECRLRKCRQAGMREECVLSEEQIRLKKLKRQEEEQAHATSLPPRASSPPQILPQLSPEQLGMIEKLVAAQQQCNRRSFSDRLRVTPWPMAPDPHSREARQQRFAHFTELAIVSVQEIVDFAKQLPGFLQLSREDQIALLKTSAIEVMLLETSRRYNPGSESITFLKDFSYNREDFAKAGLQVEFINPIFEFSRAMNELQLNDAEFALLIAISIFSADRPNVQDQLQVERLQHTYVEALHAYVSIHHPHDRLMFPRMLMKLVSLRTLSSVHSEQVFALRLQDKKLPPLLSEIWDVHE
Summary of the method: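 HepG2 cells were transiently transfected with multiplexed reporter units driven by chimeric LXRa–GAL4 fusion proteins, then dosed for 24 h. Reporter mRNA was quantified by RT-PCR, fluorescent labelling and capillary electrophoresis; gain of signal fitted against DMSO baseline.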

[13] = ATG_M_06_TRANS: Attagene TRANS-FACTORIAL HepG2 Assay for M06 Transcription Factor (Internal Marker) (AID 2282983; active means hit-call score of the fitted dose curve at least 0.9, where 1 is the maximum;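 further: reporter transcript level by RT-PCR then capillary electrophoresis fluorescence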); details: HepG2 Attagene TRANS M06 internal marker reporter
Summary of the method: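 HepG2 cells transiently transfected with multiplexed GAL4-UAS reporter transcription units; after 24 h compound exposure, reporter mRNA measured by RT-PCR, FAM-labelled primer extension, HpaI digestion and capillary electrophoresis. Gain-of-signal fitted versus DMSO baseline; background control readout.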

[14] = BSK_3C_uPAR: BioMAP Diversity Plus: 3C Assay for Urokinase-type plasminogen activator receptor (uPAR) Biomarker Activity (AID 2282998); details: BioMAP 3C HUVEC, uPAR biomarker ELISA; actives raise or lower the signal
Summary of the method: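 Primary human umbilical vein endothelial cells, 3C system; surface uPAR measured by ELISA 24 h after dosing. Cytotoxicity via SRB total protein in parallel cultures; bidirectional fit against DMSO.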

[15] = BSK_3C_VCAM1: BioMAP Diversity Plus: 3C Assay for Vascular cell adhesion molecule 1 (VCAM1) Biomarker Activity (AID 2282999); details: BioMAP 3C HUVEC, VCAM1 ELISA, cytokine-stimulated; actives raise or lower the signal
Summary of the method: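 Human umbilical vein endothelial cells (3C system), biomarker read by ELISA 24 h after dosing; bidirectional fit against DMSO baseline. Cytotoxicity tracked by SRB total-protein staining in parallel cultures at biomarker time.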

[16] = biological target: Transcriptional activator Myb (Homo sapiens) (UniProt P10242); assay: ATG_Myb_CIS: Attagene CIS-FACTORIAL HepG2 Assay for human Myeloblastosis (Myb) Proto-Oncogene Transcription Factor (AID 2282986); details: HepG2 Attagene CIS-FACTORIAL Myb reporter transcription; actives raise or lower the signal
Chain of Transcriptional activator Myb (Homo sapiens) (P10242 whole entry, looked up): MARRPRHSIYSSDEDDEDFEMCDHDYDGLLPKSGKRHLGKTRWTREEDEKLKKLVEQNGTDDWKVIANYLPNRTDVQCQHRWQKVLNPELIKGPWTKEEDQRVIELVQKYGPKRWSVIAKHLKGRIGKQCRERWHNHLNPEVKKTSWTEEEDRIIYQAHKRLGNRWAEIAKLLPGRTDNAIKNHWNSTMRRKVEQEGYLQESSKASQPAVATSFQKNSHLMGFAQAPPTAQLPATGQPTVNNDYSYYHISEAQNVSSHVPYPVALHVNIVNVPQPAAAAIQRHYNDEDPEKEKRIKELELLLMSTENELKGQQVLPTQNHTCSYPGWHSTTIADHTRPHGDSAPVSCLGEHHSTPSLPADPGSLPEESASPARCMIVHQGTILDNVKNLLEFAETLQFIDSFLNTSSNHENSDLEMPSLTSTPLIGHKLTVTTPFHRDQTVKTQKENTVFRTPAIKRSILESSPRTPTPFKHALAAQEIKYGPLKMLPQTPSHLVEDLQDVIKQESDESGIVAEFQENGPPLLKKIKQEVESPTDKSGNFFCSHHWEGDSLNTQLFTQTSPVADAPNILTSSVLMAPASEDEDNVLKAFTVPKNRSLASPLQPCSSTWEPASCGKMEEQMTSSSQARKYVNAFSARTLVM
Summary of the method: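 In this HepG2 transient-transfection format, cis-regulated reporter mRNA is quantified 24 h post-dosing by RT-PCR with capillary electrophoresis, fitted bidirectionally to DMSO baseline.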

[17] = biological target: Nuclear receptor subfamily 4 group A member 2 (Homo sapiens) (UniProt P43354); assay: ATG_NURR1_TRANS: Attagene TRANS-FACTORIAL HepG2 Assay for human Nuclear Receptor Related Protein 1 (NURR1) (AID 2282985; active means hit-call score of the fitted dose curve at least 0.9, where 1 is the maximum); details: HepG2 Attagene TRANS reporter, mRNA readout
Chain of Nuclear receptor subfamily 4 group A member 2 (Homo sapiens) (P43354 whole entry, looked up, the tested form may be a part): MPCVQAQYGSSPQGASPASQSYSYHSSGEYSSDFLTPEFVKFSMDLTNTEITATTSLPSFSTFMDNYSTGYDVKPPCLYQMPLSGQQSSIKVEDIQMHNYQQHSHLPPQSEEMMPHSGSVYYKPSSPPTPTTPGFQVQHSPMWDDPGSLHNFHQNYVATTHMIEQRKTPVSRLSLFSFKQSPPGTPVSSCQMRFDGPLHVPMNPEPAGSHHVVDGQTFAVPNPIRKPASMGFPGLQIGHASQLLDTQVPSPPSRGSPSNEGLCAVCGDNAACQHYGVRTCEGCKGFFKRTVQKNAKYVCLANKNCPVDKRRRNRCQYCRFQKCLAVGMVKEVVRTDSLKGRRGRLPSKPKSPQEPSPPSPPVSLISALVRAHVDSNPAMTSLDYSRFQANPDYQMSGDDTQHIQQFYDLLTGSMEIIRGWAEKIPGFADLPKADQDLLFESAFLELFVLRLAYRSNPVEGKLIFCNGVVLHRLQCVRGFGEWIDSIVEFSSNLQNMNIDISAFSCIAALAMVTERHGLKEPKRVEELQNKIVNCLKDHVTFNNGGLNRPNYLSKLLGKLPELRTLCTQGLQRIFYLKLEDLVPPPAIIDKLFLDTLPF
Summary of the method: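 HepG2 cells transiently transfected with NURR1-Gal4 chimera and GAL4-UAS reporter units; after 24 hr compound exposure, reporter mRNA quantified by RT-PCR and capillary electrophoresis; gain of signal fitted against DMSO.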

Row | SMILES | outcome [1] | outcome [2] | outcome [3] | outcome [4] | outcome [5] | outcome [6] | outcome [7] | outcome [8] | AC50 [9] | outcome [10] | outcome [11] | outcome [12] | outcome [13] | outcome [14] | outcome [15] | outcome [16] | outcome [9] | outcome [17] | AC50 [14]
1 | O=C(C=Cc1ccccc1)OCCCc1ccccc1 | inactive | inactive | inactive | inactive | inactive | inactive | inactive | inactive | 58 µM (active) | inactive | inactive |  |  |  |  |  |  |  | 
2 | Nc1ccc(N)c([N+](=O)[O-])c1 | inactive | inactive |  | inactive |  |  | inactive |  |  | inactive | inactive | inactive | inactive | inactive | inactive |  |  |  | 
3 | CC(C)(O)C(=O)c1ccc(OCCO)cc1 | inactive | inactive |  |  | inactive | inactive | inactive | inactive |  | inactive | inactive | inactive | inactive |  |  | inactive | inactive |  | 
4 | CC1=CC(O)CC(C)(C)C1 (centres undefined) | inactive | inactive |  | inactive | inactive | inactive | inactive | inactive |  | inactive | inactive |  |  |  |  | inactive | inactive |  | 
5 | CC(=N[Si](C)(C)C)O[Si](C)(C)C | inactive | inactive | inactive | inactive | inactive | inactive | inactive | inactive |  | inactive | inactive |  |  |  |  | inactive | inactive |  | 
6 | CC(=O)c1ccc(C)cc1 | inactive | inactive | inactive | inactive | inactive | inactive | inactive | inactive |  | inactive |  |  |  | inactive | inactive | inactive | inactive |  | 
7 | c1ccc(OCCOc2ccccc2)cc1 | inactive |  | inactive | inactive | inactive | inactive | inactive | inactive |  | inactive | inactive | inactive | inactive | inactive | inactive | inactive | inactive |  | 
8 | CC(C)(C)c1cccc(O)c1 | inactive | inactive |  |  | inactive | inactive | inactive | inactive |  | inactive | inactive |  |  |  | inactive | inactive | inactive | inactive | 0.016 µM (active)
9 | CCCCOC(=O)C(C)OC(=O)CCC (centres undefined) | inactive | inactive | inactive |  | inactive | inactive | inactive | inactive |  | inactive | inactive |  | inactive |  |  | inactive | inactive |  | 
